Bioassay records from PubChem BioAssay.
PfHsp90 set2: growth inhibition of PfHsp90-expressing yeast, primary screen, antimalarial PfHsp90 inhibitor project, S. cerevisiae, BacTiter-Glo luminescence, single point, set 2. BacTiter-Glo ATP, 48 h; yeast lacking PDR1 and PDR3 efflux regulators. inhibition, % at 9.4 µM. 0.32% of 310,000 active;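 active = every replicate shows inhibition above about 80%, whatever the replicate mean, limit read from the data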;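 note: 0% = DMSO neutral controls and 100% = 20 µM radicicol positive controls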
tim23-1 inh: growth inhibitors of tim23-1 mutant yeast, primary screen, luminescence, uHTS | AID 463212, 2010 | 1.3% of 330,000 active | inhibition, % at 20 µM | S. cerevisiae tim23-1 growth, BacTiter-Glo luminescence, 24 h;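 active = growth inhibition of the mutant yeast at or above 50%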;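 note: temperature-sensitive mutant grown at 25 °C; plate controls were DMSO-treated mutant yeast for no effect and medium wells lacking yeast for full effect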
V-ATPase pHluor: regulators of yeast V-ATPase proton pumping, primary screen, pHLuorin cytosolic pH fluorescence. response, % at 10 µM. AID 504577, 2011. 0.37% of 350,000 active. S. cerevisiae; in the data active = response mostly above about 7.3%, no sharp cut-off; inactive = mostly below about 5.4%; note: actives read high
tim10-1 inh: growth inhibitors of tim10-1 mutant yeast, primary screen, luminescence, uHTS; S. cerevisiae tim10-1 ts strain growth, BacTiter-Glo, 24 h; inhibition, % at 20 µM; 2.2% of 330,000 active; AID 463190, 2010;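 active = inhibition of at least 40%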;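 note: mutant grown at 25 °C; 0% = DMSO wells with yeast and 100% = wells holding no yeast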
SKKanGAS inh: S. pyogenes SKKanGAS growth inhibitors in kanamycin, primary screen, streptokinase expression inhibitor project, SKKanGAS strain, BacTiter-Glo luminescence | 6 h | inhibition, % at 7.5 µM | 1.3% of 300,000 active;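 active = mean replicate score, as percent of positive control median, at least 50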;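 note: strain carries kanamycin resistance gene driven by streptokinase promoter and grows in 40 µg/ml kanamycin; loss of luminescence reflects streptokinase promoter inhibition or plain growth inhibition; 0% = median of DMSO wells and 100% = positive control at its reference dose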
TIM10 inh: growth inhibitors of isogenic TIM10 control yeast, primary screen, counter-screen for tim10-1 yeast inhibitor project, luminescence, uHTS | S. cerevisiae TIM10 strain growth, BacTiter-Glo luminescence, 24 h | inhibition, % at 10 µM | 1.4% of 330,000 active | AID 463195, 2010;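 active = inhibition of 40% or more at the single tested concentration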;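 note: wild-type TIM10 isogenic control strain grown at permissive 25 °C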
The depositor's hits bear a star; nt = no result given. Rows were chosen to be rich in hits. Some 4.6% of all compounds tested hit in one or more screens of this group.

SMILES | PfHsp90 set2 | tim23-1 inh | V-ATPase pHluor | tim10-1 inh | SKKanGAS inh | TIM10 inh
O=C(N/N=C/c1c[nH]c2ccccc12)c1cccc(Cl)c1 | 18 | 14 | -2 | -5 | -6 | 7
COc1cc2cnc(-c3ccccc3)c(C(=O)c3ccc(F)cc3)c2cc1OC | 85* | 47 | 3 | 8 | nt | 0
CC1=NN(C(=O)c2ccc(Cn3cc([N+](=O)[O-])cn3)cc2)C(O)(C(F)(F)F)C1 (stereo not drawn) | -8 | 14 | 3 | 10 | -11 | 7
O=C(Nc1nnc(-c2ccncc2)o1)c1ccc2ccccc2c1 | -30 | 3 | 0 | 4 | 78* | -7
Cc1ccc2[nH]c(O)c(N=Nc3nc4ccccc4s3)c2c1 | -4 | 12 | 4 | 9 | 108* | 3
O=C(Nc1nc2n(n1)C(c1ccc(Cl)cc1)CC(c1ccc(Cl)cc1)N2)c1ccco1 (stereo not drawn) | nt | 18 | nt | 20 | 55* | 22
O=C1CC[C@@H]2C[C@@]3(C[C@@H]4CCN1[C@H]24)Nc1cc([N+](=O)[O-])ccc1NC3=NCc1ccccc1 | 3 | nt | 0 | nt | nt | nt
CC(C)c1nnc(NC(=O)c2c(O)c3cccc4c3n(c2=O)CCC4)s1 | 24 | 8 | 2 | -9 | 90* | 2
CCOc1ccc(C(=O)NCC(=O)OCc2c(C)noc2C)cc1OCC | nt | 25 | 13* | 3 | -6 | -7
CCCn1c2c(c(O)c(C(=O)Nc3nccs3)c1=O)CCCC2 | -2 | 31 | 3 | 23 | 18 | 19
N#Cc1c(-c2ccccc2)nc(SCC(=O)N2c3ccccc3Sc3ccccc32)[nH]c1=O | -13 | 18 | 1 | 2 | 73* | 15
OCc1ccc2c(c1)c(-c1ccc3c(c1)OCCO3)c(-c1ccccc1)n2-c1ccccc1 | 12 | 29 | 0 | 20 | nt | 10
Cc1cc(N/N=C/c2c(O)ccc3ccccc23)nc(-c2ccccc2O)n1 | -19 | 15 | 5 | 31 | 85* | 3
CCOC(=O)C1=C(C)N=c2s/c(=C\c3ccc(O)c([N+](=O)[O-])c3)c(=O)n2C1c1ccccc1OC (stereo not drawn) | -27 | 30 | -2 | 7 | 58* | 13
CCC(C)c1ccc(NC(=O)COC(=O)c2nc3nccc(C)n3n2)cc1 (stereo not drawn) | 0 | 8 | 2 | 16 | -10 | 5
CC(=O)Nc1nc2ccccc2n1Cc1ccc(Cl)cc1 | 6 | 19 | -1 | 23 | 64* | 17
CN1C(=O)[C@H]2[C@@H](/C=C/c3ccccc3)N3C(=O)CN(Cc4ccccn4)C(=O)[C@@]3(C)[C@H]2C1=O | 0 | -8 | 5 | -22 | -1 | -19
COc1cc(/C=N/NC(=O)c2cc(-c3cccn3C)n[nH]2)cc(OC)c1OC | nt | 9 | -2 | 3 | 63* | -9
CCOc1ccc(N(C)c2ccc(/C=C3/SC(=S)NC3=O)cc2)cc1 | 1 | -1 | 4 | 0 | 65* | 9
C=CCn1c(SCC(=O)Nc2ccc(N3CCOCC3)cc2)nc2ccccc2c1=O | 1 | -10 | 0 | -18 | -2 | 1
O=C(Cc1ccccc1)NCCSCc1ccc(Cl)cc1 | 23 | 22 | -1 | 4 | -4 | 7
COC(=O)c1cc(NC(=O)c2cccnc2)cc(C(=O)OC)c1 | -6 | 16 | -2 | 13 | 0 | 7
CC(NC(=O)c1ccc(Br)cc1)c1ccc2c(c1)CCCC2 (stereo not drawn) | 105* | -17 | -2 | 1 | 27 | -37
CCOC(=O)C1=C(C)OC(N)=C(C#N)C1c1c(C)nn(-c2ccc(C)cc2)c1Cl (stereo not drawn) | nt | 25 | nt | 32 | 1 | 18
O=C(NC1CCCCC1)c1sc(=S)n2c1[nH]c(=O)c1ccccc12 | nt | 19 | 3 | 39 | 60* | 32
SMILES | PfHsp90 set2 | tim23-1 inh | V-ATPase pHluor | tim10-1 inh | SKKanGAS inh | TIM10 inh
C[C@H]1[C@H](C)CC[C@]2(C)CC[C@]3(C)C(=CC[C@@H]4[C@@]5(C)CC[C@@H](O)[C@](C)(C(=O)O)[C@@H]5CC[C@]43C)[C@H]12 | nt | nt | nt | nt | 102* | nt
CCS(=O)(=O)Nc1ccc(-c2cc(-c3ccccc3)c3cc(C)ccc3n2)cc1 | 69 | nt | 7 | nt | 95* | nt
COc1ccc(CNC(=O)CN(Cc2ccc(F)cc2)C(=O)c2csnn2)cc1 | -12 | 8 | 2 | 1 | -2 | 6
COc1ccccc1NC(=O)c1cc2cc(Br)ccc2cc1O | -4 | nt | 7 | nt | 53* | nt
CC(C)CC(=O)NC(NCC1CCCO1)C(Cl)(Cl)Cl (stereo not drawn) | -26 | 16 | -1 | 1 | 5 | -10
CC(=O)Nc1ccc(S(=O)(=O)N2CCCC2)cc1 | 10 | -10 | -2 | -9 | -1 | -3
COc1ccc(/C=N/NC(=O)CCn2cnc(-c3ccccc3)c2-c2ccccc2)cc1 | 16 | 32 | -1 | 33 | 105* | 30
Cc1cccc(OCC(=O)O/N=C(\N)Cc2ccc([N+](=O)[O-])cc2)c1 | 1 | 25 | -1 | 15 | -2 | 32
Cc1ccc(N=Nc2ccc(O)c3ncccc23)cc1C | -58 | 18 | -1 | 38 | 88* | 0
COc1ccc(CNC(=O)CN(C(=O)CCC(=O)Nc2nccs2)c2cccc(C)c2)cc1 | 3 | -12 | -3 | -17 | 1 | -10
Cn1cccc1C(=O)Nc1nc(-c2ccccn2)cs1 | -28 | 23 | 0 | 1 | 81* | 4
COc1cc(-c2ccc(NC(=O)NC3CC3)c(OC)c2)ccc1NC(=O)NC1CC1 | nt | -16 | nt | -16 | 55* | -7
CCC1(C)Cc2ccccc2-c2nc(-c3ccccc3)oc(=O)c21 (stereo not drawn) | nt | 3 | -1 | 15 | 54* | 4
Cc1ccc(C(=O)NC(=S)N2CCCC2)cc1 | 42 | -6 | -3 | 5 | 8 | 1
COc1cccc(C2CC(c3cccs3)=NN2C(=O)CSc2nc3c(cnn3-c3ccc(F)cc3)c(=O)[nH]2)c1OC (stereo not drawn) | 1 | 15 | -2 | 16 | 57* | 11
O=C1NC(=S)S/C1=C\C=C\c1ccc([N+](=O)[O-])o1 | 106* | nt | 54* | nt | nt | nt
O=C(NC(=S)N1CCCCCC1)c1ccccc1Cl | -10 | 24 | -3 | 23 | -6 | 17
O=C(NC(=S)Nc1cccc(NC(=S)NC(=O)c2ccco2)n1)c1ccco1 | -8 | -23 | -2 | -66 | 9 | -42
COc1ccc(C(=O)/C=C2\Sc3ccccc3N2C)cc1 | 10 | 40 | -2 | 13 | -8 | 11
Cc1ccnc2nc(C(=O)OC(C)C(=O)NCc3ccccc3)nn12 (stereo not drawn) | -10 | 10 | 1 | 14 | nt | 3
